An excerpt weighted towards active compounds, which were near 1.8% of everything screened.
ugtP null kill – kills S. aureus RN4220 lacking UgtP; S. aureus RN4220 ugtP deletion, OD600 growth, 16 h; growth inhibition, % (test concentration not listed); 330,000 tested, 0.54% active; in the data active = growth inhibition above about 68%;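 note: plate controls were untreated wells for no effect and antibiotic for full effect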
PfHsp40 rescue – restores yeast growth despite PfHsp40 toxicity | S. cerevisiae expressing PfHsp40, growth rescue, ATP luminescence | 340,000 tested, 0.68% active | AID 504582 | growth rescue, % at 12.5 µM; in the data active = growth rescue above about 28%, passing the limit was not always enough; inconclusive = no clear call, values can overlap the other calls;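 note: yeast W303a lacking pdr1 and pdr3 grown in galactose medium; growth measured after three days at 30 °C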
DUSP3 inh – inhibitors of human VHR1 phosphatase (DUSP3); P51452; recombinant VHR phosphatase, pNPP absorbance; inhibition, % at 13.3 µM; 290,000 tested, 0.52% active; AID 1654; in the data active = inhibition above about 50%
Target sequence (P51452 whole entry, looked up): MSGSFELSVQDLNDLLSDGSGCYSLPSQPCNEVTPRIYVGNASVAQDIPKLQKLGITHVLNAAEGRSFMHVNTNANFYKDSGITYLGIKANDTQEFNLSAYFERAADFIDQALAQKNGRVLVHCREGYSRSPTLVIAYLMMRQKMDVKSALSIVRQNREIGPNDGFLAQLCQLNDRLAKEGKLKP
PrPC surface inh – inhibitors of human cell surface prion protein PrPC; P04156; TR-FRET read-out; inhibition, % at 13.8 µM; 370,000 tested, 0.43% active; in the data active = inhibition above about 24%; note: 0% = median of the test wells and 100% = reference compound wells
RN4220 kill – kills Staphylococcus aureus RN4220; 330,000 tested, 0.33% active; inhibition, % (no concentration beside the values); S. aureus RN4220 growth, OD600, 16 h; AID 1259311; in the data active = inhibition above about 85%;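 note: plate controls were untreated cells for no effect and reference antibiotic for full effect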
An asterisk follows results filed as active; ? = inconclusive; · = no result shown.

SMILES | ugtP null kill | PfHsp40 rescue | DUSP3 inh | PrPC surface inh | RN4220 kill
COc1ccccc1C(=O)N/C(=C\c1cn(C)c2ccccc12)C(=O)NCCCN1CCOCC1 | 2.2 | -1.5 | 57.0* | -7.6 | 2.7
CC(C)C1O/C(=N/C(=O)Nc2ccc(Cl)c(Cl)c2)NC1=O (centres undefined) | 99.9* | 0.4 | 1.5 | 3.9 | 100.0*
CC1CN=C(Nc2ccccc2)N1CCCC1CCCC1 (centres undefined) | 0.1 | · | · | · | 5.1
CCCCCCCCCCOC(=O)Cn1c(COc2ccccc2OC)[n+](C)c2ccccc21 | · | 316.3* | 7.9 | 20.0 | ·
COc1ccc(C(=O)N/N=C/c2sc3ccccc3c2O)cc1 | · | 262.1* | -7.4 | · | ·
C[C@@]1(C(NP(=O)(c2ccccc2)c2ccccc2)c2ccccc2)CC1CCO (some centres undefined) | 0.5 | · | · | · | 11.0
CCn1c(SCC(=O)N2CCCc3ccccc32)nnc1-c1ccco1 | -1.4 | 48.4* | 25.3 | 2.7 | -13.1
CN(C)c1ccc(C(=O)NN=Cc2cc(Br)cc(Br)c2O)cc1 | 10.3 | · | · | · | 14.4
CCN1C(=O)C2C(c3ccc(-c4ccccc4)cc3)N[C@@](C)(C(=O)OC)C2C1=O (some centres undefined) | -2.2 | · | · | · | 6.1
O=C(Nc1ccc([N+](=O)[O-])cc1Cl)c1cc(Cl)ccc1O | 100.1* | 9.5 | · | -8.9 | 100.9*
OC(CNCC(c1ccc(Cl)cc1Cl)c1c[nH]c2ccccc12)c1ccccc1 (centres undefined) | 96.8* | 0.6 | 30.1 | 0.7 | 99.7*
COC(=O)c1ccccc1N1C(=O)C2C3C=CC(C3)C2C1=O (centres undefined) | -3.7 | · | · | · | 2.5
O=C(O)c1cccc(NC(=S)NC(=O)c2ccc(-c3ccccc3)cc2)c1 | -6.1 | -1.5 | 38.0 | -0.1 | 9.5
O=C1CSC(=S)N1N=C/C=C/c1ccccc1 | -0.6 | · | · | · | 7.9
CCOC(=O)CSc1nc2c(c(=O)n1-c1ccc(OCC)cc1)SCC2 | -0.7 | 40.4* | -5.8 | -1.9 | 4.2
N/C(=N\OC(=O)COc1ccc(Br)cc1Cl)c1ccccn1 | 6.2 | -0.2 | 1.7 | 20.4 | 7.1
CC(=NNC(=O)CCC(=O)NN=C(C)c1ccc(C)o1)c1ccc(C)o1 | 2.4 | · | · | · | 4.3
Cc1cc(SCc2cc(=O)n3ccsc3n2)nc2ccccc12 | 3.8 | -1.5 | 1.9 | -1.0 | 9.5
CN1CCN(c2c(F)cc3c(=O)c(C(=O)O)cn(CCF)c3c2F)CC1 | · | · | 16.5 | · | ·
COCc1cc(Sc2c(Cl)cccc2Cl)nc(-c2ccccc2)n1 | 85.5* | 1.1 | 9.9 | -4.9 | -9.6
Cc1ccc(-n2[nH]c(C)c(/C=N/NC(=O)c3ccc(O)cc3O)c2=O)cc1 | · | 76.5* | 5.9 | · | ·
CCOc1ccc(Oc2ccc(NS(=O)(=O)c3cc(C(=O)O)ccc3Cl)cc2)cc1 | 1.3 | 1.8 | · | 7.8 | 0.1
O=C(Cc1ccc(Cl)c(Cl)c1)N/N=C/c1cccnc1 | · | -0.7 | 57.1* | -2.2 | ·
O=C1c2ccccc2C(=O)c2c(O)c(O)cc(O)c21 | 83.2 | 179.4* | · | -27.4 | 42.7
O=C(CNC(=O)c1ccco1)NN=Cc1ccccc1[N+](=O)[O-] | 7.0 | · | · | · | -1.2
SMILES | ugtP null kill | PfHsp40 rescue | DUSP3 inh | PrPC surface inh | RN4220 kill
C[C@@]12CCC3[C@@](CCC4[C@@]3(C)CCC[C@@]4(C)C(=O)NCc3ccccc3)(CC1=O)C2 (some centres undefined) | 4.4 | 345.6* | · | 8.1 | 10.1
CCN1CCN(Cc2ccc(NC(=O)c3ccc(C)c(NC(=O)C(=O)c4c[nH]c5ccccc45)c3)cc2C(F)(F)F)CC1 | 100.0* | -0.6 | 16.6 | -8.4 | 100.7*
O=C(Nc1nnc(C2CC2)o1)c1ccc(S(=O)(=O)N2CCCc3ccccc32)cc1 | 94.3* | 0.3 | 25.2 | 2.9 | 89.1*
O=C(CN1CCCc2ccccc21)N/N=C/c1ccccc1 | · | 0.3 | -8.8 | -4.2 | ·
COc1ccccc1-c1nc2ccccc2c(=O)n1O | 4.1 | -0.1 | 2.4 | -1.0 | 2.1
CNc1cc(Cl)c2nonc2c1[N+](=O)[O-] | 98.0* | -0.1 | 16.7 | 23.5 | 94.2*
COC(=O)[C@@]1(Cc2ccc(F)cc2)C2c3cc(C(=O)N4CCCC4)n(CCc4ccc(O)c(O)c4)c3CC2CN1C(=O)c1ccccc1 (some centres undefined) | 0.8 | · | · | · | 6.4
CC(=O)OC1C2C(CC(C)C3CCC(=O)[C@]31C)OC(=O)C2C (some centres undefined) | -0.7 | · | · | · | 8.7
Cc1ccsc1C=NNS(=O)(=O)c1ccc([N+](=O)[O-])cc1 | 7.3 | · | · | · | 11.7
O=[N+]([O-])c1cccc(-c2nc(-c3cccs3)c(-c3cccs3)[nH]2)c1 | -14.8 | 0.4 | 27.6 | -4.9 | -9.8
O=C(NC(NNc1ccc([N+](=O)[O-])cc1)(C(F)(F)F)C(F)(F)F)c1ccccc1Cl | -13.2 | 0.6 | 2.5 | 0.7 | 27.8
COC(=O)C1=C(c2ccc(OC)c(OC)c2)CC2CCC1N2C(=O)NCc1cccc2ccccc12 (centres undefined) | -10.8 | · | · | · | 0.3
COc1ccc(C(=O)On2c(-c3ccc(Br)cc3)nc3ccccc3c2=O)cc1 | -18.2 | 375.0* | 23.7 | -5.3 | 3.9
O=C1NC(Cc2ccccc2)C(=O)N2C1C[C@@]1(Br)c3ccccc3N(S(=O)(=O)c3ccccc3)C21 (some centres undefined) | 10.7 | · | · | · | 18.6
CC1CN(C(=O)CCc2ccccc2)C(C)CN1C(=O)CCc1ccccc1 (centres undefined) | 10.5 | 44.6* | 9.5 | 1.3 | 5.3
Cc1cc(C)nc(SCc2cc(=O)c(OC(=O)c3ccc(S(=O)(=O)N4CCCC4)cc3)co2)n1 | 9.8 | 129.7* | 4.2 | 8.9 | 2.5
Cc1ccc(NCc2nnc(SCC(N)=O)n2CC2CCCO2)c(C)c1 (centres undefined) | 9.3 | 0.2 | 52.9* | -4.0 | 9.3
COC(=O)[C@@H](Cc1c[nH]c2ccccc12)NC(=O)c1ccc2c(c1)OCO2 | -5.6 | 0.7 | 52.6* | -5.8 | 3.7
O=C(CSc1ccc(-c2ccco2)nn1)N1CCCC1 | 2.8 | 0.2 | 9.8 | -8.5 | 3.0
O=C(NCc1ccccc1)c1cc(-c2ccncc2)nc2ccccc12 | 3.2 | -1.5 | 52.6* | -16.6 | -0.7
CC(/C=C/c1ccco1)=NNC(=O)CNc1ccc2ccccc2c1 | -7.9 | · | · | · | -5.2
COc1ccc(NC(=S)NC(=O)C2CCCCC2)cc1 | 26.2 | -0.5 | -3.0 | 3.9 | 0.8
NC(Cc1ccc(O)cc1)c1nnc(C(CO)NC(=O)C2CCNCC2)o1 (centres undefined) | -0.7 | · | · | · | 4.0
Fc1ccc(-c2nc(-c3cccs3)[nH]c2-c2ccc(F)cc2)cc1 | 8.3 | 128.6* | -4.1 | 7.7 | 20.6
COc1ccc(C2CC(=O)C=C(c3ccc(C(=O)O)cc3)C2)cc1OC (centres undefined) | 2.5 | · | · | · | 8.4
CSc1nc2ccc3nc(NC(=O)c4ccc(Cl)s4)sc3c2s1 | 2.1 | -0.5 | 53.3* | · | 3.4
O=C(NNC(=O)c1cc2ccccc2cc1O)NC1CCCCC1 | 0.8 | 59.7* | 27.2 | 2.6 | -0.7

Screens as filed in PubChem.
